According to the supplement of paper PMC10646978:
± gives the standard deviation.

Columns and labels:
Settings in all cases: modulator concentration 10 µM
[1] = tested on: RAW-Dual (murine macrophage reporter line); experiment: NF-kB reporter (SEAP) activity fold change vs agonist alone; higher = enhanced NF-kB activity
Summary of the method: (§1)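 Compound reached 10 μM final in each well by pin transfer, onto RAW-Dual murine macrophage reporter cells seeded at 50 000 per well in 384-well plates. After 1 hour at 37 °C, the cells were stimulated overnight with a PRR agonist. SEAP in the supernatant was read with QUANTI-Blue at 620 nm absorbance for NF-κB, and Lucia luciferase was read with QUANTI-Luc luminescence for IRF. Each signal was turned into fold change against the mean agonist-only control on the same plate, and two replicate plates were averaged with propagated errors.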

[2] = tested on: RAW-Dual (murine macrophage reporter line); experiment: IRF reporter (Lucia luciferase) activity fold change vs agonist alone; higher = enhanced IRF activity
Summary of the method: as §1

[3] = tested on: RAW-Dual (murine macrophage reporter line); experiment: viability score (confluency relative to resting cells, overnight) (fraction); higher = more viable, active = viable (0.7 or more)
Summary of the method: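 Overnight exposure to 10 μM final compound was carried out on RAW-Dual macrophages in 384-well plates. IncuCyte software generated two confluency masks over all wells imaged with IncuCyte. The viability score gives confluency in relation to resting cells. A compound met the cutoff if each mask exceeded 70% of resting cells.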

[4] = agonist: CpG ODN 1826 0.5 ug/mL

Structure (SMILES) | NF-kB reporter [1, 4] | NF-kB reporter ([1]; agonist: LPS 0.1 ug/mL) | NF-kB reporter ([1]; agonist: MPLA […]) | IRF reporter ([2]; agonist: 3'3'-cGAMP 10 ug/mL) | IRF reporter ([2]; agonist: LPS 0.1 ug/mL) | IRF reporter ([2]; agonist: MPLA […]) | viability score [3]
Cc1cc(C)c(-c2csc(NC(=O)C=Cc3cccs3)n2)c(C)c1 | 0.618 ± 0.048 | 0.873 ± 0.091 | 1.44 ± 0.066 | 1.02 ± 0.071 | 1.12 ± 0.097 | 1.89 ± 0.17 | 0.8 (active)
O=C(Nc1nc(CC(=O)N2CCOCC2)cs1)c1ccccc1 | 1.02 ± 0.073 | 1.02 ± 0.09 | 0.941 ± 0.14 | 0.995 ± 0.053 | 1.24 ± 0.087 | 1.29 ± 0.1 | 1.01 (active)
COc1ccc(-c2cc(C(F)F)nn2-c2ccc(S(N)(=O)=O)cc2)cc1F | 0.989 ± 0.29 | 0.98 ± 0.05 | 0.993 ± 0.068 | 0.935 ± 0.052 | 1.3 ± 0.24 | 1.23 ± 0.18 | 0.998 (active)
O=C(Cc1ccc([N+](=O)[O-])cc1)NN=Cc1ccccn1 | 1.09 ± 0.18 | 1.07 ± 0.077 | 1.04 ± 0.04 | 0.89 ± 0.11 | 1.05 ± 0.12 | 1.08 ± 0.14 | 1 (active)
Cc1ccc(Nc2nc(Cl)nc(Nc3ccc(C(C)C)cc3)n2)cc1 | 0.851 ± 0.067 | 1.06 ± 0.078 | 1.19 ± 0.13 | 0.828 ± 0.045 | 1.1 ± 0.19 | 1.33 ± 0.32 | 1.03 (active)
Nc1ccn([C@H]2CC[C@@H](CO)O2)c(=O)n1 | 1.05 ± 0.13 | 1.1 ± 0.081 | 1.02 ± 0.09 | 1.03 ± 0.088 | 0.976 ± 0.06 | 1.02 ± 0.081 | 0.995 (active)
Cl.Cl.O=C(O)COCCN1CCN(C(c2ccccc2)c2ccc(Cl)cc2)CC1 (stereo not drawn) | 0.906 ± 0.15 | 0.996 ± 0.29 | 0.892 ± 0.05 | 0.942 ± 0.029 | 1.17 ± 0.39 | 1.14 ± 0.11 | 0.987 (active)
O=C(c1cccs1)c1nc2c(n1O)CCCCC2 | 1.01 ± 0.079 | 1.02 ± 0.076 | 0.967 ± 0.069 | 0.992 ± 0.056 | 1.17 ± 0.18 | 0.858 ± 0.085 | 0.899 (active)
O=[N+]([O-])c1ccc(CN2c3ccccc3C3=C(CCCC3)C23CCCCC3)cc1 | 0.959 ± 0.074 | 1.04 ± 0.08 | 0.936 ± 0.1 | 0.951 ± 0.057 | 1.33 ± 0.16 | 1.6 ± 0.27 | 1.03 (active)
Cc1ccccc1C(=O)Nc1nc(C(C)(C)C)cs1 | 0.519 ± 0.056 | 0.997 ± 0.047 | 1.12 ± 0.11 | 0.777 ± 0.047 | 1.23 ± 0.13 | 1.35 ± 0.13 | 1 (active)
O=C(NCCC(CCO)c1ccccc1)c1cccc(Br)c1 (stereo not drawn) | 0.731 ± 0.033 | 1.03 ± 0.093 | 0.988 ± 0.053 | 0.653 ± 0.031 | 0.927 ± 0.18 | 0.958 ± 0.35 | 0.996 (active)
Oc1ccc(CN2CCOCC2)cc1 | 1.05 ± 0.17 | 1.08 ± 0.094 | 0.971 ± 0.09 | 0.939 ± 0.06 | 1.24 ± 0.14 | 1.25 ± 0.13 | 0.995 (active)
Cc1ccc(C)c(NC(=O)CCN2CCN(C=O)CC2)c1 | 0.822 ± 0.17 | 0.905 ± 0.088 | 0.967 ± 0.079 | 0.962 ± 0.045 | 1.27 ± 0.37 | 1.33 ± 0.18 | 0.979 (active)
CN(C)CCCN1c2ccccc2Sc2ccccc21.Cl | 0.791 ± 0.075 | 0.956 ± 0.12 | 1.25 ± 0.054 | 0.719 ± 0.051 | 0.994 ± 0.07 | 0.798 ± 0.069 | 0.534 (inactive)
CCC(=O)NS(=O)(=O)c1ccc(-c2c(-c3ccccc3)noc2C)cc1 | 0.921 ± 0.14 | 1.2 ± 0.26 | 0.905 ± 0.05 | 0.971 ± 0.051 | 1.47 ± 0.31 | 1.25 ± 0.1 | 0.996 (active)
O=C(c1csc(-c2ccccc2)n1)N1CCCN(C2CCC2)CC1 | 0.763 ± 0.041 | 1.17 ± 0.094 | 0.937 ± 0.063 | 0.927 ± 0.081 | 1.19 ± 0.13 | 1.24 ± 0.12 | 1.01 (active)
Nc1ccccc1NC(=O)c1ccc(CNC(=O)OCc2cccnc2)cc1 | 2.23 ± 0.17 | 1.53 ± 0.14 | 1.96 ± 0.052 | 0.17 ± 0.033 | 0.252 ± 0.025 | 0.298 ± 0.029 | 0.913 (active)
CC(=O)C(C(=O)Nc1ccc(F)cc1)C(c1ccc(Cl)cc1Cl)C(C#N)C#N (stereo not drawn) | 0.894 ± 0.054 | 0.93 ± 0.057 | 0.915 ± 0.093 | 0.903 ± 0.04 | 1.1 ± 0.075 | 1.02 ± 0.26 | 1.01 (active)
COc1cc2c(cc1OC)CN(CCc1ccc(NC(=O)c3cccc4c(=O)c5cccc(OC)c5[nH]c34)cc1)CC2 | 0.0904 ± 0.022 | 1.43 ± 0.075 | 1.2 ± 0.088 | 0.132 ± 0.0091 | 1.42 ± 0.26 | 1.6 ± 0.15 | 0.971 (active)
N[C@H](Cc1ccccc1)C(=O)O | 0.958 ± 0.074 | 1.05 ± 0.052 | 0.958 ± 0.025 | 0.895 ± 0.076 | 0.988 ± 0.049 | 1.11 ± 0.14 | 1 (active)
NC(=O)[C@@H](CCC(F)(F)F)N(Cc1ccc(-c2ncon2)cc1F)S(=O)(=O)c1ccc(Cl)cc1 | 0.744 ± 0.062 | 1.04 ± 0.049 | 1.31 ± 0.16 | 0.949 ± 0.051 | 1.43 ± 0.084 | 1.58 ± 0.13 | 0.997 (active)
O=C(Nc1ccon1)C1CN(C(=O)COc2ccccc2F)C1 | 1.08 ± 0.18 | 1.07 ± 0.14 | 1.04 ± 0.1 | 1.06 ± 0.042 | 1.25 ± 0.24 | 1.33 ± 0.2 | 0.992 (active)
COc1cc(C=Cc2nc3ccccc3nc2O)cc(OC)c1 | 1.06 ± 0.054 | 1.06 ± 0.099 | 1.09 ± 0.074 | 0.565 ± 0.029 | 0.834 ± 0.087 | 1.08 ± 0.29 | 0.872 (active)
COC(CNS(=O)(=O)c1ccccc1Br)c1ccc(Cl)s1 (stereo not drawn) | 0.968 ± 0.32 | 1.08 ± 0.1 | 1.07 ± 0.071 | 1.18 ± 0.039 | 1.01 ± 0.12 | 1.21 ± 0.24 | 0.959 (active)
